An excerpt weighted towards active compounds, which were near 0.89% of everything screened.
L3MBTL1 block: qHTS Assay for the Inhibitors of L3MBTL1; AID 485360, 2010; Lethal(3)malignant brain tumor-like protein 1 (Homo sapiens), Q9Y468; 0.66% of 230,000 active; Potency, µM (top dose mostly 57.1 µM), usual class: inhibitors; AlphaScreen L3MBTL1–H3K9me1 peptide binding; note: nearly all actives have a fitted effect of over 60% in size
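AlphaScreen assay: L3MBTL1 (50 nM final) was preincubated 30 min at room temperature with biotinylated H3(1-15)K9me1 peptide (75 nM final), then 30 min with library compounds; streptavidin donor and nickel chelate acceptor beads (10 ug/mL final) added, 30 min dark.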
MBNL1 CUG block: qHTS Assay for Inhibitors of MBNL1-poly(CUG) RNA binding; Muscleblind-like protein 1 (Homo sapiens), Q9NR56; TR-FRET MBNL1-His/biotin-(CUG)12 binding, 665/545 ratio; Potency, µM (titrated, usually from 57.5 µM), usual class: inhibitors; 0.036% of 280,000 active; AID 2675, 2010; active = well fitted inhibition curve with a large enough effect in the signal ratio, with a control signal flat, not every such curve was filed as active; inconclusive = small, poorly fitted or top-dose-only effect, or effect the other way, or a change in a side signal; inactive = no such curve, though single readings can be large or run the other way; the % refers to the signal ratio
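Inhibition of protein-RNA binding appears as loss of TR-FRET between terbium anti-His antibody on MBNL1-His and streptavidin-XL665 on biotin-(CUG)12. Activity is normalized to buffer-only and uninhibited-complex controls.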
CBFb-RUNX1 inh: qHTS Assay for Compounds Blocking the Interaction Between CBF-beta and RUNX1 for the Treatment of Acute Myeloid Leukemia; Potency, µM (series often up to 59.8 µM), hits mostly inhibitors; Runt-related transcription factor 1 (Homo sapiens) + Core-binding factor subunit beta …; 230,000 tested, under 10 active; AID 1477, 2009; AlphaScreen CBFb-His/RUNX1-biotin binding, biochemical
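Room-temperature protein-protein interaction test with 30 nM each of His-tagged CBF-beta and biotinylated RUNX1, 15 min with compound, then 90 min with nickel plus streptavidin beads. Signal read in AlphaScreen mode.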
Eya2 inh: qHTS Assay for Inhibitors of the Phosphatase Activity of Eya2; Protein phosphatase EYA2 (Homo sapiens), O00167; Potency, µM (doses to about 76.9 µM), usual class: inhibitors; 0.006% of 330,000 active; recombinant Eya2, OMFP fluorescence dephosphorylation (OMFP is methylfluorescein phosphate)
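Eya2 (0.2 uM) preincubated 10 min at ambient with compound, then OMFP substrate added at 50 uM; 10 min reaction in 50 mM HEPES pH 7.5, 50 mM NaCl, 5 uM MgCl2, 0.05% BSA, 1 mM DTT. Fluorescence read at Ex 485/Em 525 nm.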
CtBP-E1A blk: qHTS Assay for Inhibitors of the CtBP/E1A Interaction. 0.49% of 340,000 active. AID 651724, 2012. CtBP / adenovirus E1A interaction (AlphaScreen). AlphaScreen GST-E1A/His-CtBP binding, 1536-well; stronger effect = lower value. activity change, % (test concentration not listed); in the data active = activity change below about -65%; inconclusive = mostly about -30% to -63%
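GST-E1A and His-tagged CtBP (125 nM each as 5X stock) were preincubated with pin-transferred compound for 2 h at 37 °C in the dark, then glutathione donor and nickel acceptor beads were added for 1 h before AlphaScreen reading.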
Six1-Eya2 inh: qHTS Assay for Inhibitors of the Six1/Eya2 Interaction; AlphaScreen GST-Six1/His-Eya2 binding, biochemical; stronger effect = lower value; activity change, % (concentration not given with the values); AID 651725, 2012; Homeobox protein SIX1 (Homo sapiens) + Protein phosphatase EYA2 (Homo sapiens), …; 0.56% of 360,000 active; in the data active = activity change below about -65%; inconclusive = mostly about -30% to -63%
Target sequence (O00167 whole entry, looked up): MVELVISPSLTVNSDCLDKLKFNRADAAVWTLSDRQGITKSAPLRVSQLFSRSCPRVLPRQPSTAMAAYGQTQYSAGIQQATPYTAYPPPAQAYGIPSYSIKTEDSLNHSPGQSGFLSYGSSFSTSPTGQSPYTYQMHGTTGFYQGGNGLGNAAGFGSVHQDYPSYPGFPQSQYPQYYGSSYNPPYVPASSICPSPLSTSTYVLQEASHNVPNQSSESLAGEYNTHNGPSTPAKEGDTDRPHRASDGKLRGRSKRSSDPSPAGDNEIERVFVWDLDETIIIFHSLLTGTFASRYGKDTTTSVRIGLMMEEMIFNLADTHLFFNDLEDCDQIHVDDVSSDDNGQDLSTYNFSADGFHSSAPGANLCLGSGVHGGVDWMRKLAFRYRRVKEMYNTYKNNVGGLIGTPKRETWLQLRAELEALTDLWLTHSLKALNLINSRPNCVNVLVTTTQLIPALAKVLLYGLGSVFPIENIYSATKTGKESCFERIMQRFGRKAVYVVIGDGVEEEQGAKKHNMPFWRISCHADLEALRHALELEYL
Target sequence (Q15475 whole entry, looked up): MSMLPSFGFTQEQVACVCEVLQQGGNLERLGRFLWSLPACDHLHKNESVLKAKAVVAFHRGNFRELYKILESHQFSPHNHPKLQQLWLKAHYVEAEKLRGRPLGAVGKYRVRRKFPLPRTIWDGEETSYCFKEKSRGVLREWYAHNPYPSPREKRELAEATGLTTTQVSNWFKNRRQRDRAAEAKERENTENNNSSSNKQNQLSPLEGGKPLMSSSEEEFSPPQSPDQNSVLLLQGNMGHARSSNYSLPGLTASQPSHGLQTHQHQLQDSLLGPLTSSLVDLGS
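AlphaScreen luminescence read after one hour at 37 °C in darkness. Pin-transferred compounds met GST-Six1 and His-Eya2 protein (5X stock 250 nM/500 nM) plus glutathione donor and Ni-chelate acceptor beads (5X, 50 ug/mL).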
Numbers stand for hits; i = inactive; ? = inconclusive; nt = no result given; [ ] = remark or other dose. Unless noted, calls come from the whole dose curve; as a rule, active = well fitted curve in the direction sought with a large enough effect; inconclusive = small, poorly fitted or top-dose-only effect, or another doubt; inactive = no such curve, though single readings can be large; an effect the other way counts as inactive or inconclusive.

SMILES	L3MBTL1 block	MBNL1 CUG block	CBFb-RUNX1 inh	Eya2 inh	CtBP-E1A blk	Six1-Eya2 inh
CC(=O)c1ccc(NC(=O)c2ccc(C)c(S(=O)(=O)N3CCOCC3)c2)cc1	nt	i	nt	i	i	i
Cc1ccc(C(=O)Nc2ccccn2)cc1S(=O)(=O)N1CCOCC1	i	nt	nt	i	i	i
CC(=O)c1ccc(NC(=O)c2ccc(-n3cnnn3)cc2)cc1	i	nt	nt	i	i	i
COc1ccc(N2CCN(C(=O)COC(=O)CCc3ccccc3OC)CC2)cc1	i	nt	nt	i	i	i
COc1ccc(-c2c(N)cnc(C(=O)O)c2C)c(OCc2ccccc2)c1OC	nt	nt	nt	nt	i	-82.5
COc1cc(Cl)cc(/C=N\NC(=O)c2ccc3c(c2)OCO3)c1O	nt	nt	nt	nt	?	-88
O=Cc1ccc2ccc3cccnc3c2n1	nt	i	nt	i	-93	-69
COc1ccc(C2=Nn3c(nnc3-c3ccco3)SC2)cc1OC	i	?	i	i	-87.1	-71.2
COc1cccc(/C=N/Nc2ccnc(=O)[nH]2)c1O	nt	?	nt	?	-92.1	-76.1
O=C(CNC(=O)c1ccco1)N/N=C/c1cc(Br)ccc1O	nt	i	nt	i	-86	-97
O=C1C(NS(=O)(=O)c2ccc(Cl)cc2)=C(N2CCCCC2)C(=O)c2ccccc21	25µM	?	i	i	-81	-80
CC(C)(C)OC(=O)C[C@H]1C/C=C\C[C@H](CC(=O)N[C@H](CO)Cc2ccccc2)C(=O)N[C@H](Cc2ccccc2)COC1=O	i	nt	nt	i	i	i
Cc1cccc(CSc2cccc3cccnc23)c1	?	i	nt	i	-92	-90
Cc1ccc(O)c(/C=N/NC(=O)CN2CCCC2)c1	?	i	nt	i	nt	-65.2
NC(COCc1ccccc1)c1csc(Nc2cc(NCCCO)ncn2)n1 (stereo not drawn)	nt	nt	nt	nt	-86.0	-86.4
CNc1ccc(Br)cc(C(=O)/C=C/c2ccc3c(c2)OCO3)c1=O	28µM	i	?	i	i	i
Cc1[nH]n(-c2ccccc2)c(=O)c1/C=N/NC(=O)C(C)C	i	i	i	i	i	?
Cc1ccc(C(=O)N/N=C/c2ccc(-c3ccccc3[N+](=O)[O-])o2)cn1	i	?	i	i	?	-69
CC(C)(Oc1ccc(Cl)cc1)C(=O)NCc1ccc(S(N)(=O)=O)cc1	i	i	i	i	i	i
CC(=O)NC(c1cccc([N+](=O)[O-])c1)c1ccc2cccnc2c1O (stereo not drawn)	i	?	nt	i	-92	-69
Cc1ccc(C2CCN(C(=S)Nc3cccc(C)c3)C2)cc1 (stereo not drawn)	nt	i	i	i	i	i
COc1ccc(C(=O)c2[nH]c(N)c(C(=O)NCCc3c[nH]c4ccccc34)c2-c2ccccc2Br)cc1	nt	nt	nt	nt	i	i
COc1ccc(NC(=O)CSc2cccc3cccnc23)c(OC)c1	i	nt	i	i	i	i
C=CCSC1=N/C(=C\c2ccc3c(c2)OCO3)C(=O)S1	i	i	i	i	i	i
CC(=O)Nc1c(Br)cc2c(c1Br)Cc1cc([N+](=O)[O-])ccc1-2	nt	nt	nt	nt	i	i
SMILES	L3MBTL1 block	MBNL1 CUG block	CBFb-RUNX1 inh	Eya2 inh	CtBP-E1A blk	Six1-Eya2 inh
CCc1nc(NC(=O)Cc2csc(C)n2)sc1C(=O)OC	nt	i	nt	i	i	i
CN1C[C@@H]2[C@@H]3C(=O)N(C)C(=O)[C@@H]3[C@](C)(C1=O)N2C(=O)c1ccccc1	nt	nt	nt	nt	i	i
CCOC(=O)CC(NC(=O)Cn1nnc(-c2ccccc2Cl)n1)c1ccc(OC)cc1 (stereo not drawn)	nt	i	i	i	i	i
Cc1[nH]n(-c2ccccc2)c(=O)c1/C=N/NC(=O)COc1ccccc1[N+](=O)[O-]	i	i	?	i	-88	-79
NC(=O)c1csc(CCNC(=O)c2ccccc2)n1	nt	nt	nt	nt	i	i
Cc1ccc(C=Nc2ccccc2C(N)=O)o1	i	i	i	i	i	i
Cc1cc2nc(/N=C(\N)NC(=O)N3c4ccccc4Sc4ccccc43)nc(C)c2cc1C	i	i	i	i	i	i
O=C(O)c1cc(O)c2c(c1)C(=O)c1cccc(O)c1C2=O	?	?	i	i	-84.1	-73.5
COc1cc2ncnc(NCCCN3CCOCC3)c2cc1OC	nt	i	i	i	nt	i
CC1CCCN(c2ccc3nc4ccccc4c(=O)n3n2)C1 (stereo not drawn)	nt	?	i	i	i	-66.6
Nc1c(C(=O)NC2CC2)sc2nc3c(c(-c4ccco4)c12)CC/C3=C/c1ccco1	0.89µM	?	i	i	i	?
CCOC(=O)CCCCC1C(CCCC(=O)OCC)C=NN1C (stereo not drawn)	nt	nt	nt	nt	i	i
CN(C1=C(NC(=O)c2ccc(Cl)cc2)C(=O)c2ccccc2C1=O)c1ccccc1	7.94µM	?	i	i	-88.3	-85.9
CN1CCN(c2cc(-c3cc(O)c4ncccc4c3)ccn2)CC1	28µM	nt	nt	i	nt	nt
O=[N+]([O-])c1ccc(N/N=C/c2c[nH]c3ccccc23)cc1	i	?	i	i	i	i
O=C(N/N=C/c1ccccc1O)c1ccc2c(c1)OCO2	nt	i	nt	i	-78	?
Brc1ccccc1Cn1c(-c2cscn2)nc2ccccc21	nt	i	i	i	i	i
CCCCNc1nc(=S)[nH]c2cc(OC)c(OC)cc12	nt	i	i	i	-93.4	-90.9
Cn1c2ccccc2c2nnc(SCC(=O)Nc3cccc(C(=O)O)c3)nc21	nt	?	nt	i	?	-67
CCCCC(=O)NC(c1ccccc1Cl)c1ccc2cccnc2c1O (stereo not drawn)	i	i	nt	i	?	-67
O=C1CSC(=S)N1N=Cc1c(O)ccc2ccccc12	nt	nt	nt	nt	-89	-88
O=C(CSc1n[nH]c(=O)[nH]c1=O)Nc1ccc2c(c1)C(=O)c1ccccc1C2=O	28µM	?	i	i	-85	-72
CC(=O)Nc1ccc(S(=O)(=O)N2CCC(C(=O)NC3CCCC3)CC2)cc1	nt	i	nt	i	i	i
N#CC1(Nc2ccc3ccccc3c2)CCCC1	nt	nt	nt	nt	i	i
Cc1ccc(C2=NN=C(NC(=O)CSc3nc(C)cc(C)n3)SC2)cc1	i	i	i	i	nt	nt
Cc1cc2nc(-c3ccc(SCC(=O)N4CCN(C(=O)c5ccco5)CC4)nc3)[nH]c2cc1C	31.6µM	i	i	i	i	i
CCOc1ccc(NC(=S)NCc2ccc3[nH]c(C)cc3c2)cc1	nt	i	i	i	nt	-67.6
O=C(COc1ccc(Cl)cc1Cl)N/N=C/c1ccc(OC2OC(CO)C(O)C(O)C2O)cc1 (stereo not drawn)	i	i	i	i	nt	i
